# Measured values as given in ChEMBL document CHEMBL5606460, “ASAP - DENV-2 NS2B-NS3 protease fluorescence single point” (2024).
# The campaign covered roughly 2,000 compounds. About 110 (5.5%) showed an effect of 50% or more. The list comes from a sample in which strong results are over-represented; it also holds similar structures and randomly drawn compounds.
# Target: Genome polyprotein (dengue virus type 2) (UniProt P29990)
# [1] = Thailand/16681/1984, Concentration 25.0 uM, Number of replicates 1.0
structure (smiles),measurement,setting,value
N[C@H]1CC[C@H](NC(=O)[C@@H](NC(=O)OCc2ccccc2)c2ccc(OCc3ccccc3)cc2)C1,inhibition,"Thailand/16681/1984, Concentration 49.5 uM, Number of replicates 2.0, Standard deviation 0.9979193615621401 %",-9.06%
same,inhibition,"Thailand/16681/1984, Concentration 49.5 uM, Number of replicates 2.0, Standard deviation 5.780389191288721 %",-6.13%
same,inhibition,"Thailand/16681/1984, Concentration 99.01 uM, Number of replicates 2.0, Standard deviation 0.21863424783935215 %",-6.77%
same,inhibition,"Thailand/16681/1984, Concentration 99.01 uM, Number of replicates 2.0, Standard deviation 4.8738871027899835 %",-4.83%
same,inhibition,"Thailand/16681/1984, Concentration 198.0 uM, Number of replicates 2.0, Standard deviation 0.20009536646595624 %",3.56%
same,inhibition,"Thailand/16681/1984, Concentration 198.0 uM, Number of replicates 2.0, Standard deviation 2.9330264990309507 %",6.71%
Cn1cc(NC(=O)c2ccccc2C(F)(F)F)c(-c2ccc(O)cc2)n1,inhibition,"Thailand/16681/1984, Concentration 49.5 uM, Number of replicates 2.0, Standard deviation 1.4149767575059302 %",-3.58%
same,inhibition,"Thailand/16681/1984, Concentration 99.01 uM, Number of replicates 2.0, Standard deviation 0.6191126751592 %",-2.21%
same,inhibition,"Thailand/16681/1984, Concentration 198.0 uM, Number of replicates 2.0, Standard deviation 0.2617465963559337 %",-3.21%
O=C1NCC[C@@H]1CNS(=O)(=O)c1ccc(Oc2ccccc2Cl)cc1,inhibition,"Thailand/16681/1984, Concentration 49.5 uM, Number of replicates 2.0, Standard deviation 4.002985951466216 %",-0.264%
same,inhibition,"Thailand/16681/1984, Concentration 99.01 uM, Number of replicates 2.0, Standard deviation 4.526482853100752 %",0.42%
same,inhibition,"Thailand/16681/1984, Concentration 198.0 uM, Number of replicates 2.0, Standard deviation 4.411103663666057 %",2.4%
O=C1C[C@@H](CNC(=O)c2cc(Cl)ccc2NS(=O)(=O)c2ccc(Oc3ccccc3Cl)cc2)CN1,inhibition,"Thailand/16681/1984, Concentration 49.5 uM, Number of replicates 2.0, Standard deviation 1.683767946709369 %",12.4%
same,inhibition,"Thailand/16681/1984, Concentration 99.01 uM, Number of replicates 2.0, Standard deviation 0.12281254481286434 %",57.2%
same,inhibition,"Thailand/16681/1984, Concentration 198.0 uM, Number of replicates 2.0, Standard deviation 0.21046989752060982 %",53.6%
O=C1C[C@@H](NS(=O)(=O)c2ccc(Oc3ccccc3Cl)cc2)CCN1,inhibition,"Thailand/16681/1984, Concentration 49.5 uM, Number of replicates 2.0, Standard deviation 1.1905021365747266 %",-5.52%
same,inhibition,"Thailand/16681/1984, Concentration 99.01 uM, Number of replicates 2.0, Standard deviation 1.0784606403673063 %",-3.29%
same,inhibition,"Thailand/16681/1984, Concentration 198.0 uM, Number of replicates 2.0, Standard deviation 1.453680839379123 %",-1%
O=C1NCCC[C@@H]1CNS(=O)(=O)c1ccc(Oc2ccccc2Cl)cc1,inhibition,"Thailand/16681/1984, Concentration 49.5 uM, Number of replicates 2.0, Standard deviation 0.9940716071741866 %",-2.68%
same,inhibition,"Thailand/16681/1984, Concentration 99.01 uM, Number of replicates 2.0, Standard deviation 0.27557480876496404 %",-0.801%
same,inhibition,"Thailand/16681/1984, Concentration 198.0 uM, Number of replicates 2.0, Standard deviation 0.9840594547230297 %",1.79%
O=C(N[C@H]1CCNC1=O)c1cc(Cl)ccc1NS(=O)(=O)c1ccc(Oc2ccccc2Cl)cc1,inhibition,"Thailand/16681/1984, Concentration 49.5 uM, Number of replicates 2.0, Standard deviation 0.36576586141779044 %",30.3%
same,inhibition,"Thailand/16681/1984, Concentration 99.01 uM, Number of replicates 2.0, Standard deviation 0.2318278972972024 %",51.8%
same,inhibition,"Thailand/16681/1984, Concentration 198.0 uM, Number of replicates 2.0, Standard deviation 0.7755829345495912 %",18.9%
O=C(NC[C@H]1CCCO1)c1cc(Cl)ccc1NS(=O)(=O)c1ccc(Oc2ccccc2Cl)cc1,inhibition,"Thailand/16681/1984, Concentration 49.5 uM, Number of replicates 2.0, Standard deviation 0.11391652520397291 %",86.2%
same,inhibition,"Thailand/16681/1984, Concentration 99.01 uM, Number of replicates 2.0, Standard deviation 0.06140357500812747 %",84.7%
same,inhibition,"Thailand/16681/1984, Concentration 198.0 uM, Number of replicates 2.0, Standard deviation 0.13037604965923533 %",79.4%
O=C(NCC1CC1)c1cc(Cl)ccc1NS(=O)(=O)c1ccc(Oc2ccccc2Cl)cc1,inhibition,"Thailand/16681/1984, Concentration 49.5 uM, Number of replicates 2.0, Standard deviation 0.6779748794958176 %",77.8%
same,inhibition,"Thailand/16681/1984, Concentration 99.01 uM, Number of replicates 2.0, Standard deviation 0.21598068225710626 %",88.2%
same,inhibition,"Thailand/16681/1984, Concentration 198.0 uM, Number of replicates 2.0, Standard deviation 0.009057863507173258 %",87%
C[C@H](NC(=O)C1CCN(c2ccc(C=O)cc2)CC1)c1ccc(Br)cc1,inhibition,[1],12.7%
O=C(N[C@@H](C(=O)NC1CCNCC1)c1ccc(OCc2ccccc2)cc1)OCc1ccccc1,inhibition,"Thailand/16681/1984, Concentration 49.5 uM, Number of replicates 2.0, Standard deviation 0.04752487067458113 %",-0.225%
same,inhibition,"Thailand/16681/1984, Concentration 99.01 uM, Number of replicates 2.0, Standard deviation 0.6611370067327399 %",-0.49%
same,inhibition,"Thailand/16681/1984, Concentration 198.0 uM, Number of replicates 2.0, Standard deviation 1.22541945186685 %",2.06%
CNc1ccccc1C(=O)Nc1cccc2c(CO)cc(C)nc12,inhibition,"Thailand/16681/1984, Concentration 49.95 uM, Number of replicates 2.0, Standard deviation 1.7606224720878931 %",-0.213%
same,inhibition,"Thailand/16681/1984, Concentration 99.9 uM, Number of replicates 2.0, Standard deviation 1.1796035516056886 %",2.15%
Cc1cc(N)c2cccc(F)c2n1,inhibition,"Thailand/16681/1984, Concentration 49.95 uM, Number of replicates 2.0, Standard deviation 2.207074007413848 %",-9.77%
same,inhibition,"Thailand/16681/1984, Concentration 99.9 uM, Number of replicates 2.0, Standard deviation 2.035147234269057 %",-9.31%
Cn1cc(NC(=O)c2ccccc2C(F)(F)F)c(-c2ccc(N)nc2)n1,inhibition,"Thailand/16681/1984, Concentration 49.5 uM, Number of replicates 2.0, Standard deviation 0.02318042950620363 %",-3.62%
same,inhibition,"Thailand/16681/1984, Concentration 99.01 uM, Number of replicates 2.0, Standard deviation 0.5795125921164253 %",-3.54%
same,inhibition,"Thailand/16681/1984, Concentration 198.0 uM, Number of replicates 2.0, Standard deviation 2.685074924440845 %",-2.16%
O=C(c1ccc2c(c1)B(O)OC2)N1CCN[C@H](c2ccc(Cl)cc2)C1,inhibition,"Thailand/16681/1984, Concentration 49.5 uM, Number of replicates 2.0, Standard deviation 1.1051975895382533 %",-1.33%
same,inhibition,"Thailand/16681/1984, Concentration 99.01 uM, Number of replicates 2.0, Standard deviation 0.5109273627094355 %",-1.22%
same,inhibition,"Thailand/16681/1984, Concentration 198.0 uM, Number of replicates 2.0, Standard deviation 0.04393612974415127 %",-0.309%
Cc1n[nH]cc1-c1ccccc1C(=O)Nc1cnn(C)c1,inhibition,"Thailand/16681/1984, Concentration 49.5 uM, Number of replicates 2.0, Standard deviation 1.4825862030761958 %",-4.22%
same,inhibition,"Thailand/16681/1984, Concentration 99.01 uM, Number of replicates 2.0, Standard deviation 3.6856999240165664 %",-5.61%
same,inhibition,"Thailand/16681/1984, Concentration 198.0 uM, Number of replicates 2.0, Standard deviation 2.662860479629087 %",-5.61%
Cc1ccc(NC(=O)C2CCN(c3ccc(C=O)cc3)CC2)cc1Br,inhibition,[1],8.71%
